# Measurements taken from the supplement of paper PMC3334620.
# Whole data set: some 33,000 sequences, median “E-score (-0.5 to 0.5)” near -0.036, cut for the highest 2% near 0.37. Only a selection was taken, and the highest values are over-represented in it overall.
# Target: T1, Yer064c (UniProt P40041)
# T1 sequence: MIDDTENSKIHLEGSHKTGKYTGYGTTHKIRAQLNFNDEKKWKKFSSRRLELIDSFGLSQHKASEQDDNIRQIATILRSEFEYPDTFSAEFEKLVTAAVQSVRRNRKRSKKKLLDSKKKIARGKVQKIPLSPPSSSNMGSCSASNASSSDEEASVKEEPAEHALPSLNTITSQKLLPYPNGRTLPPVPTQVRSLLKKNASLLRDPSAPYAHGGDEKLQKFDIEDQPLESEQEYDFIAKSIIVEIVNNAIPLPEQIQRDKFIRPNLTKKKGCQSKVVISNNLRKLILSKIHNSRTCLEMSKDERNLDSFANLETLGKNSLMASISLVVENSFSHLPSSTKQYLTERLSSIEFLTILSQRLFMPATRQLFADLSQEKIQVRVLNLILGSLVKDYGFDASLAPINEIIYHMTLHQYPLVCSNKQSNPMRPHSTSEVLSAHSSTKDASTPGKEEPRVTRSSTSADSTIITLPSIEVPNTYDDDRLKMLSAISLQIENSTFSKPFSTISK
# Assay: PBM E-score (8-mer binding enrichment) (E-score (-0.5 to 0.5)); higher = stronger / more preferred TF binding
# Details: protein concentration: 200 nM; construct: GST-full length
# How it was run: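 The E-score, a modified Wilcoxon-Mann-Whitney statistic, was computed by the Universal PBM Analysis Suite for every ungapped eight-base word pooled with its reverse complement. Scans behind it were normalised with masliner after bound GST-tagged yeast transcription factors were detected with fluorescent anti-GST. The proteins, at about 100-200 nM, had been applied to universal all-10-mer Agilent arrays made double-stranded by primer extension.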
row,Sequence,PBM E-score
1,CGTTAGTA,0.0645
2,ATCGAGAT,-0.151
3,ATGGCTTC,0.156
4,TACTCTAA,-0.042
5,CTCCCCGA,-0.0625
6,GACTAGCA,0.374
7,AAGAGTCC,0.303
8,GGCAGTAA,0.0188
9,AGAGACAA,-0.175
10,ATTTGGTG,-0.0429
11,CGACTCCA,0.378
12,ACATTCTA,0.0824
13,AATCAGGG,0.271
14,CCGGTGAG,0.0747
15,CCTCCCCC,-0.224
16,AATATAAA,0.0817
17,GACTCGTA,0.419
18,AATCAGCT,0.389
19,CACGCAAG,-0.11
20,GAGTCGGA,0.395
21,AGTAATCG,0.186
22,ACAGGGAG,-0.0887
23,CACTAAGC,0.1
24,TAGGACTA,0.357
25,CCTCATTC,-0.176

row,Sequence,PBM E-score
1,ACCCTATG,0.155
2,GATTGGCC,-0.0787
3,GAGTCCTA,0.399
4,CTCACGCC,0.172
5,AGAAGACT,0.368
6,CCACGTAA,-0.177
7,ACAGCCTC,-0.308
8,AGTGACGG,-0.0747
9,CTACTAAG,0.0152
10,GGCCGGGA,-0.134
11,ACTGAGTG,0.161
12,GTCATCGA,0.389
13,GATAGTCC,0.296
14,CCGGATTA,-0.0124
15,CTTCTGCC,-0.225
16,CTGATTGA,0.305
17,AGAGAGTA,0.121
18,AGAATCAG,0.325
19,CGTGACGC,-0.00579
20,TACTCTGA,0.156
21,TCAGTCAA,0.348
22,TCGAGTCA,0.471
23,ATAGTCCA,0.213
24,GGTTTCTA,-0.133
25,CCGGCATC,-0.251

row,Sequence,PBM E-score
1,GGTCCATA,-0.194
2,AAATGATA,0.104
3,AGCCGAGA,0.0772
4,AGTCAGTG,0.427
5,GACTCACA,0.472
6,CGGCGATC,-0.0422
7,AAGTCGGC,-0.0537
8,CCGCCAAG,-0.149
9,AATAGTCA,0.478
10,AGACTGCA,0.201
11,AGAGTCAG,0.457
12,CTATGGAA,0.0704
13,GAGTCGGC,0.412
14,ATAGTCAA,0.402
15,ACTAGTCC,0.164
16,GACGACTA,0.415
17,CGGAGTTA,-0.0037
18,GAATCAAC,0.358
19,ATTTAGTA,0.253
20,AGTAAGAT,0.0659
21,GGAGTCGA,0.212
22,AGGCATCG,-0.125
23,AACCGCAG,-0.0549
24,TCAACAGA,0.211
25,AATACCAG,-0.0862

row,Sequence,PBM E-score
1,AACCCCAG,-0.047
2,GAGAGCGA,-0.0993
3,CACTTTAC,0.0259
4,ATGTCAGC,-0.0283
5,AATTAATT,0.177
6,GTATCATA,0.0771
7,ATAGGTCC,-0.0251
8,CGGGCACA,-0.212
9,ATATCTCA,0.0798
10,AGTCCTAA,0.366
11,AAGAAACG,-0.028
12,GACTATGC,0.397
13,TACTAACA,0.0931
14,CGTCAGCA,-0.0315
15,AGAATCAC,0.374
16,CCAGTCGA,0.00412
17,CCATCCTA,0.0627
18,CGAAGCCA,0.0935
19,CTTGACTC,0.463
20,CTTCGCGA,0.105
21,GGTCTTAC,0.131
22,TCTAGTAA,-0.0245
23,GCTCATAA,0.136
24,TGATTACA,0.41
25,ATGCCGTA,-0.0237

row,Sequence,PBM E-score
1,AGTGACAC,-0.0262
2,CTAAGTCC,0.148
3,TGTCGTAA,-0.0131
4,GACGACTC,0.442
5,AAGGGAGA,0.039
6,AAATCATG,0.385
7,AGAGACTC,0.386
8,AATTATGA,0.248
9,AACTCCTC,-0.169
10,CTGAGAGA,-0.0026
11,GTACTTAA,0.123
12,TACAGTGA,0.211
13,GATCCGCC,-0.041
14,AGAGTCCA,0.262
15,GCAAAGCC,-0.263
16,ACAGACTC,0.269
17,GGTCAACC,-0.0162
18,GGCAACTA,-0.0239
19,ATCTCTAG,-0.0229
20,ATGGCTCC,0.256
21,CGGGACCA,-0.208
22,GAGAATTA,-0.167
23,AACATTAA,-0.00496
24,TACCGCCA,-0.125
25,TCCACAAA,0.0257

row,Sequence,PBM E-score
1,CAATCCGG,-0.0586
2,AATCATAT,0.428
3,CCCCCCAA,-0.315
4,CCAGAACC,-0.1
5,ATTAAGGA,0.176
6,CAAAATCC,0.087
7,AACTGAAC,-0.119
8,GTTTGCTA,0.0898
9,GGACGTCA,-0.0394
10,CCTAGTCG,0.263
11,CATAGTGG,-0.088
12,ATAATCAG,0.33
13,ACGACGCC,-0.211
14,CACCGTAC,-0.0293
15,AGTCGCTC,0.382
16,CATTCACA,-0.00304
17,GACTCAAA,0.48
18,ACAAGACT,0.37
19,AACTCGTA,-0.019
20,ACTCAGCC,0.335
21,AGACTCAA,0.444
22,ACATCACA,-0.0462
23,CATAGCAA,-0.0521
24,GACGGCAA,-0.0972
25,ATCCTCGC,-0.043

row,Sequence,PBM E-score
1,AGCCGGCA,-0.176
2,ATAATCAT,0.45
3,AGTCTTTA,0.341
4,GAAAGTCA,0.428
5,AGATTCGC,-0.0217
6,AGTCACCA,0.469
7,AGCGAGTG,0.0737
8,AGTCACAG,0.467
9,GACTCAGA,0.458
10,CGGCTGCA,-0.189
11,ATGAGTTC,0.327
12,GTTAATCA,0.451
13,CTGCATCA,-0.0294
14,ATACTCAA,0.239
15,ATATCATC,-0.113
16,ACTATTCA,0.106
17,AGTAGTAA,0.156
18,ACACACTG,0.0265
19,CGAAGGAC,0.079
20,GATCATCA,0.142
21,CGATTACA,0.101
22,AGTCCAGG,0.0238
